A short description of experiment [1]: NCI Yeast Anticancer Drug Screen. Data for the rad50 strain (AID 155).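 Further: 0% = growth of vehicle-only cultures of the same strain.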 As to conditions: S. cerevisiae rad50 strain growth inhibition; at 50.0 µM; hits give high values. In outline:
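Cells are treated with compound, grown, and their growth is then scored against vehicle-only cultures of the same repair-deficient yeast strain.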

The nature of experiment [2]: NCI Yeast Anticancer Drug Screen. Data for the mec2-1 strain (AID 157). As to conditions: S. cerevisiae mec2-1 strain, at 50.0 µM, hits give high values. In outline:
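Growth inhibition is read against vehicle-treated controls after compound exposure of the mec2-1 yeast strain, which is defective in DNA damage repair or cell cycle control.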

Experiment [3] in a line: NCI Yeast Anticancer Drug Screen. Data for the sgs1 mgt1 strain (AID 161).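 Further: 0% = growth of cultures given vehicle only.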 As to conditions: S. cerevisiae sgs1 mgt1 strain, at 50.0 µM, hits give high values. In outline: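 Yeast cells carrying a defined DNA-repair defect were exposed to test compounds. Growth inhibition was measured relative to vehicle-treated controls.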
A short description of experiment [4]: NCI Yeast Anticancer Drug Screen. Data for the cln2 rad14 strain (AID 165).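 Further: 0% = growth equal to vehicle treated cultures.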 As to conditions: S. cerevisiae cln2 rad14 strain, at 50.0 µM, hits give high values. In outline: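 Growth inhibition, relative to vehicle-treated controls, is the read-out. The test organism is a yeast strain with defined genetic alterations, cln2 rad14.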
The nature of experiment [5]: NCI Yeast Anticancer Drug Screen. Data for the bub3 strain (AID 167). As to conditions: S. cerevisiae bub3 mutant strain, at 50.0 µM, hits give high values. The method in brief: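 Part of a panel of yeast mutants defective in DNA damage repair or cell cycle regulation. Each strain is grown with compound, and inhibition is calculated relative to solvent-treated cultures.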

A short description of experiment [6]: NCI Yeast Anticancer Drug Screen. Data for the mlh1 rad18 strain (AID 175). As to conditions: S. cerevisiae mlh1 rad18 strain growth inhibition; at 50.0 µM; hits give high values. In outline:
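Cells of a genetically altered yeast strain, deficient in DNA damage repair, were treated with compound. Their growth was then compared with that of vehicle-treated cultures to give inhibition.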

Values joined by “and” are separate entries in the source; they are usually repeats but may differ in a detail not shown here. Identical values can stand only once. This is part of a sample that, as a whole, favours compounds with a hit. Of some 79,000 tested, about 15% had one in any assay. A number with no mark means an inactive call. Active and inactive are the calls of the source. No stated cut-off is given here; in the data, active means growth inhibition above about 70%; inactive means the rest.

With `C[CH2][Pb]([CH2]C)([CH2]C)[n]1ccnc1`, the growth inhibition in experiment [1] is -22.6%; in experiment [2], -6.8%; in experiment [3] it was -11.9%; in experiment [4], -29.3%; in experiment [5] it was -1.4%; in experiment [6], -9%.
For `c1ccc(C(NC2=NCCO2)c2ccccc2)cc1`, the growth inhibition in experiment [1] is -19%; in experiment [2], -33%; in experiment [3], -60.8%; in experiment [4], -21.5%; in experiment [5], -17.2%; in experiment [6], -45.8%.
With `CC(=O)CC(C)=O.CC(=O)CC(C)=O.[Ni]`, the growth inhibition was -39% in experiment [1]; -31.4% in experiment [2]; -1.1% in experiment [3]; 31.1% in experiment [4]; -6.35% in experiment [5]; -25.4% in experiment [6].
As for `ClCCN(CCCl)c1ccc(C2=Nc3cccc4cccc(c34)N2)cc1`, the growth inhibition in experiment [1] was 3.65%; in experiment [2], 9.8%; in experiment [3], 6.75%; in experiment [4], -0.25%; in experiment [5], -8.05%; in experiment [6], 5.05%.
`O=C(O)c1ccc(Cl)c(Cl)c1`: the growth inhibition in experiment [1] is 1.7%; in experiment [2], -5.4%; in experiment [3], 3.9%; in experiment [4] it was -14.2%; in experiment [5], 5.95%; in experiment [6] it was 0.45%.
Regarding `NC(N)=Nc1c(N)ncnc1N`, the growth inhibition in experiment [1] is -4.9%; in experiment [2] it was 6.2%; in experiment [3], 4.4%; in experiment [4] it was -2.65%; in experiment [5] it was -0.8%; in experiment [6] it was -4.45%.
For `CCCCOS(C)(=O)=O`, the growth inhibition in experiment [1] is 19.6%; in experiment [2], -13.8%; in experiment [3], 22.4%; in experiment [4], 5.8%; in experiment [5], 21.4%; in experiment [6], 29.4%.
Turning to `O=C(CN1CCCCC1)c1ccc(Br)cc1`, the growth inhibition in experiment [1] is 15.7%; in experiment [2], 6.1%; in experiment [3] it was 9.4%; in experiment [4], -20.9%; in experiment [5], -12.4%; in experiment [6], 9.55%.
In the case of `Fc1ccc(C(Cl)(Cl)Cl)cc1`, the growth inhibition in experiment [1] was -8.9%; in experiment [2], -33.5%; in experiment [3] it was 2.75%; in experiment [4], -17.2%; in experiment [5] it was -17.1%; in experiment [6], 6.2%.
Consider `CC1CCC2C(C)C3C(CC4C5CC=C6CC(OC7OC(CO)C(O)C(OC8OC(CO)C(O)C(O)C8O)C7OC7OC(C)C(O)C(O)C7O)CCC6(C)C5CCC43C)N2C1` (centres undefined), for which the growth inhibition is -3.25% and 9.1% in experiment [1]; 11.8% and -8.5% in experiment [2]; -5.75% and 10.2% in experiment [3]; -6.3% and -9.3% in experiment [4]; -1.65% and 1.95% in experiment [5]; 36.5% and 15.3% in experiment [6].
As to `OCC(S)CS.[Sb]` (centres undefined), the growth inhibition was 21.1% in experiment [1]; 19.1% in experiment [2]; 29.8% in experiment [3]; 41% in experiment [4]; 44% in experiment [5]; 42% in experiment [6].
In the case of `OC1=C2CCCCCC2=[N+]2CCCCC2C1` (centres undefined), the growth inhibition in experiment [1] was 19.1%; in experiment [2], 33.6%; in experiment [3], 52.5%; in experiment [4], -1.6%; in experiment [5], 32.2%; in experiment [6], 70.8% (active).
Consider `CCC[CH2][Sn]([CH2]CCN(C)C)([CH2]CCN(C)C)[CH2]CCN(C)C`, for which the growth inhibition is 38.5% in experiment [1]; 8.4% in experiment [2]; 12.8% in experiment [3]; 15.2% in experiment [4]; -1.95% in experiment [5]; 28.2% in experiment [6].
`CC(=O)CC(C)=O.CC(=O)CC(C)=O.CC(=O)CC(C)=O.[Sm]`: the growth inhibition was 53% in experiment [1]; 13.8% in experiment [2]; 37.1% in experiment [3]; 31.9% in experiment [4]; 9.1% in experiment [5]; 33.8% in experiment [6].
Turning to `ClCC1CCN(CCc2ccccc2)CC1`, the growth inhibition in experiment [1] is -5.5%; in experiment [2], 13.8%; in experiment [3], 8.65%; in experiment [4], -36.6%; in experiment [5], -17.8%; in experiment [6], 9.65%.
On to `CC(O)C[As](=O)(O)c1ccccc1Cl` (centres undefined), for which the growth inhibition is 2.85% in experiment [1]; 25.5% in experiment [2]; -17.3% in experiment [3]; -2.55% in experiment [4]; 14.4% in experiment [5]; -16.6% in experiment [6].
With `CNC(=O)c1cn(C2OC(CO)C(O)C2O)c2ncnc(N)c12` (centres undefined), the growth inhibition in experiment [1] was -5.95%; in experiment [2] it was 8.3%; in experiment [3], 4.7%; in experiment [4], -1.25%; in experiment [5] it was -1.05%; in experiment [6] it was 5.65%.
Regarding `C=C(C(=O)OC1CC2CCC(C1)[N+]2(C)[O-])c1ccccc1` (centres undefined), the growth inhibition in experiment [1] is 7.4%; in experiment [2], -6%; in experiment [3], -19.4%; in experiment [4], -2.95%; in experiment [5] it was 3.1%; in experiment [6] it was -23.3%.
As for `CC([NH-])C(=O)O.CC([NH-])C(=O)O.[Cu+2]` (centres undefined), the growth inhibition in experiment [1] was -0.95%; in experiment [2] it was 11.3%; in experiment [3], 15.6%; in experiment [4], -40.1%; in experiment [5] it was -15.9%; in experiment [6], 19.6%.

For the origin of these results see PubChem BioAssay (NCI).
